Assay results from PubChem BioAssay (NCATS).
Records with an inconclusive call do not appear. The source made the active and inactive calls. The call rests on the fitted dose curve; in most records, active means well fitted curve in the direction sought with a large enough effect; inconclusive means small, poorly fitted or top-dose-only effect, or another doubt; inactive means no such curve, though single readings can be large; an effect the other way counts as inactive or inconclusive.

Assays:
[1] = qHTS of pediatric cancer cell lines to identify multiple opportunities for drug repurposing: Primary screen for NB-EBc1 cells (AID 1347095)
Method in brief: (§1)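 Following a 5-hour attachment period, cells at 500-1,000/well received compounds and were cultured for 48 hours. CellTiter-Glo was added and luminescence read to estimate viable, metabolically active cells.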

[2] = qHTS of pediatric cancer cell lines to identify multiple opportunities for drug repurposing: Primary screen for U-2 OS cells (AID 1347096); further: nearly all actives have a fitted effect of over 50% in size
Method in brief: (§2)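 Cells (500-1,000/well) rested 5 h, then received compounds for 48 h; metabolically active cells were measured by CellTiter-Glo luminescence. Final concentrations spanned up to 46 µM (MIPE, 11-point) or 0.59 nM-46 µM (NPC, 8-point) in primary screens, 11-point in follow-ups.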

[3] = qHTS of pediatric cancer cell lines to identify multiple opportunities for drug repurposing: Primary screen for Saos-2 cells (AID 1347097); further: nearly all actives have a fitted effect of over 40% in size
Method in brief: as §1

[4] = qHTS of pediatric cancer cell lines to identify multiple opportunities for drug repurposing: Primary screen for SK-N-SH cells (AID 1347098); further: nearly all actives have a fitted effect of over 65% in size
Method in brief: as §2

[5] = qHTS of pediatric cancer cell lines to identify multiple opportunities for drug repurposing: Primary screen for NB1643 cells (AID 1347099); further: nearly all actives have a fitted effect of over 50% in size
Method in brief: as §1

[6] = qHTS of pediatric cancer cell lines to identify multiple opportunities for drug repurposing: Primary screen for BT-12 cells (AID 1347101); further: nearly all actives have a fitted effect of over 25% in size
Method in brief: as §2

[7] = qHTS of pediatric cancer cell lines to identify multiple opportunities for drug repurposing: Primary screen for OHS-50 cells (AID 1347103); further: nearly all actives have a fitted effect of over 40% in size
Method in brief: as §2

[8] = qHTS of pediatric cancer cell lines to identify multiple opportunities for drug repurposing: Primary screen for LAN-5 cells (AID 1347100)
Method in brief: as §2

[9] = qHTS of pediatric cancer cell lines to identify multiple opportunities for drug repurposing: Primary screen for Rh18 cells (AID 1347102); further: nearly all actives have a fitted effect of over 65% in size
Method in brief: as §2

[10] = qHTS of pediatric cancer cell lines to identify multiple opportunities for drug repurposing: Primary screen for RD cells (AID 1347104); further: nearly all actives have a fitted effect of over 55% in size
Method in brief: as §1

Measured: Potency
Potency means the concentration at half of the fitted maximal effect.

CCCCCC[C@H]1C(=O)O[C@H](C)[C@H](NC(=O)c2cccc(NC=O)c2O)C(=O)O[C@@H](C)[C@@H]1OC(=O)CC(C)C
active: [1] 23.5 nM | [3] 11800 nM | [5] 23500 nM | [6] 122 nM | [7] 61.1 nM
inactive: [2] | [4]

CC[N+]1(CCOC(=O)C(O)(c2ccccc2)c2ccccc2)CCCCC1
not listed: [7]
inactive: all other assays above

Cc1c(N)nc([C@H](CC(N)=O)NC[C@@H](N)C(N)=O)nc1C(=O)N[C@H](C(=O)N[C@@H](C)[C@H](O)[C@@H](C)C(=O)N[C@@H](C(=O)NCCc1nc(-c2nc(C(=O)NCCC[S+](C)C)cs2)cs1)[C@@H](C)O)C(O[C@H]1O[C@H](CO)[C@H](O)[C@@H](O)[C@@H]1O[C@H]1O[C@H](CO)[C@@H](O)[C@H](OC(N)=O)[C@H]1O)c1cnc[nH]1 (stereo partly specified)
active: [1] 1320 nM | [3] 1660 nM | [5] 1660 nM | [8] 526 nM | [7] 1720 nM
inactive: [2] | [4] | [9]

COC1=CC(C)=C[C@@H](C)[C@@H](O)[C@@H](C)CC(C)=CC=C[C@H](OC)[C@H]([C@@H](C)[C@@H](O)[C@H](C)[C@@]2(O)C[C@@H](O)[C@H](C)[C@@H](C(C)C)O2)OC1=O
active: [1] 1 nM | [2] 37200 nM | [3] 29600 nM | [4] 13.6 nM | [5] 9.3 nM | [6] 4.9 nM | [9] 14800 nM | [7] 1.4 nM | [10] 1 nM

O=C(O)C(Cl)Cl
not listed: [7]
inactive: all other assays above

CCOP(=O)(NC(C)C)Oc1ccc(SC)c(C)c1 (stereo unspecified)
not listed: [6] | [7]
inactive: all other assays above

O=C(O)COc1nc(Cl)c(Cl)cc1Cl
active: [3] 1 nM
not listed: [6]
inactive: all other assays above

CCCCOC(=O)c1ccccc1C(=O)OCc1ccccc1
not listed: [7]
inactive: all other assays above

C[C@@H]1[C@H](O)[C@@H](C)C=CC=CCCC=CC=CC=CC=C[C@H](O[C@H]2O[C@@H](C)[C@H](O)[C@@H](N)[C@@H]2O)CC2O[C@](O)(C[C@@H](O)[C@H](O)CC[C@@H](O)C[C@@H](O)C[C@@H](O)CC(=O)O[C@H]1C)C[C@H](O)[C@H]2C(=O)O
not listed: [7]
inactive: all other assays above

C[C@@H]1O[C@@H](O[C@@H]2C=C3CC[C@@H]4[C@@H](CC[C@]5(C)[C@H](c6ccc(=O)oc6)CC[C@@]45O)[C@@]3(C)CC2)[C@H](O)[C@H](O)[C@H]1O
active: [1] 41.8 nM | [2] 23.5 nM | [3] 52.6 nM | [4] 96.1 nM | [5] 83.3 nM | [8] 14.8 nM | [6] 19.3 nM | [10] 7.4 nM

O=S(=O)(F)Cc1ccccc1
not listed: [7]
inactive: all other assays above

O=c1[nH]c2ccc(Cl)cc2c(N[C@@H]2CN3CCC2CC3)c1-c1nc2ccccc2[nH]1
active: [1] 41.8 nM | [2] 187 nM | [3] 418 nM | [4] 9610 nM | [5] 526 nM | [8] 148 nM | [6] 15300 nM | [7] 109 nM | [10] 5900 nM

O=[N+]([O-])c1ccc([As](=O)(O)O)cc1
not listed: [7]
inactive: all other assays above

COC1=C[C@@H]2[C@@H]3Cc4ccc(OC)c(O)c4[C@]2(CCN3C)CC1=O
active: [1] 20900 nM | [4] 6070 nM | [5] 5900 nM
not listed: [8] | [10]
inactive: all other assays above

CC[C@@]1(O)C(=O)OCc2c1cc1n(c2=O)Cc2cc3ccccc3nc2-1
active: [1] 8.3 nM | [2] 1180 nM | [3] 46.9 nM | [4] 121 nM | [5] 46.9 nM | [8] 9.3 nM | [6] 273 nM | [9] 296 nM | [10] 743 nM

CCC1(CCC(C)C)C(=O)NC(=O)NC1=O
not listed: [6]
inactive: all other assays above

C[C@]12CC[C@H]3[C@@H](CCC4=CC(=O)CC[C@@]43C)[C@H]1CC[C@H]2O
not listed: [7]
inactive: all other assays above

CC(C)(C)NC[C@H](O)c1ccc(O)cc1Cl
inactive: all assays above

CC(C)NCC(O)c1ccc([N+](=O)[O-])cc1 (stereo unspecified)
not listed: [7]
inactive: all other assays above

Cc1ccc(Cl)c(O)c1
not listed: [7]
inactive: all other assays above

CCCC[N+]1(C)[C@H]2CC(OC(=O)[C@H](CO)c3ccccc3)C[C@H]1[C@H]1O[C@H]12 (stereo partly specified)
inactive: all assays above

O=[N+]([O-])c1c(Cl)c(Cl)cc(Cl)c1Cl
not listed: [7]
inactive: all other assays above

CN[C@@H]1Cc2cccc3[nH]c(=O)n(c23)C1
not listed: [7]
inactive: all other assays above

NC1=NC(=O)N2CC12 (stereo unspecified)
active: [3] 13200 nM | [6] 21700 nM
inactive: [1] | [2] | [4] | [5] | [9]

CC(=O)[O][Hg][c]1ccccc1
active: [1] 21100 nM | [2] 2660 nM | [3] 668 nM | [4] 970 nM | [5] 1190 nM | [6] 3470 nM | [9] 2660 nM | [7] 4900 nM | [10] 944 nM

CC(Cc1ccc(O)cc1)NCC(O)c1cc(O)cc(O)c1 (stereo unspecified)
not listed: [7]
inactive: all other assays above

Nc1ccc(Cl)cc1
not listed: [7]
inactive: all other assays above

Cc1ccccc1-n1c(Cn2cnc3c(N)ncnc32)nc2cccc(C)c2c1=O
active: [1] 743 nM | [2] 14800 nM | [3] 132 nM | [4] 8570 nM | [5] 590 nM | [8] 264 nM | [9] 1050 nM | [7] 61.1 nM | [10] 2350 nM

O=S(=O)(CC1CS1)c1ccc(Oc2ccccc2)cc1 (stereo unspecified)
active: [1] 23500 nM | [3] 18700 nM | [4] 24100 nM | [5] 18700 nM | [8] 23500 nM | [7] 30600 nM
inactive: [2]

CCOCCOC(C)=O
not listed: [6] | [7]
inactive: all other assays above

Nc1c(Cl)c(Cl)c(Cl)c(Cl)c1Cl
not listed: [7]
inactive: all other assays above

CC(O)CN1CCN(CC(=O)[O-])CCN(CC(=O)[O-])CCN(CC(=O)[O-])CC1.[Gd+3] (stereo unspecified)
inactive: all assays above

OCCCBr
not listed: [7]
inactive: all other assays above

C=CC(=O)NCNC(=O)C=C
not listed: [7]
inactive: all other assays above

CCC(=O)OC1CCC2C3CCC4=CC(=O)CC[C@@]4(C)C3CC[C@]12C (stereo partly specified)
not listed: [7]
inactive: all other assays above

O=C(Oc1ccc([N+](=O)[O-])cc1)N1CCC(C(O)(c2ccc3c(c2)OCO3)c2ccc3c(c2)OCO3)CC1
not listed: [5] | [7] | [9]
inactive: all other assays above

O=[N+]([O-])c1ncc[nH]1
not listed: [5] | [6] | [7]
inactive: all other assays above

CC(=Cc1csc(C)n1)[C@@H]1C[C@H]2O[C@@H]2CCC[C@H](C)[C@@H](O)[C@@H](C)C(=O)C(C)(C)[C@@H](O)CC(=O)O1
inactive: [2] | [4] | [9]
active: [1] 1 nM | [3] 1 nM | [8] 1 nM

COc1ccc2c(c1)[C@]13CCCCC1C(C2)N(C)CC3 (stereo partly specified)
not listed: [4] | [5] | [7]
inactive: all other assays above

CC(C)(O)C(=O)Nc1ccc([N+](=O)[O-])c(C(F)(F)F)c1
inactive: [1] | [2] | [3] | [9]
active: [4] 24100 nM | [5] 5900 nM | [10] 29600 nM
